Rows were chosen to be rich in hits. Some 2.2% of all compounds tested hit in one or more screens of this group.
Abeta rescue = qHTS for compounds that reverse cellular toxicity of Amyloid beta (A-beta) peptide in yeast: Primary Screen | yeast expressing A-beta42, growth rescue, OD600, 48 h; response scale: 0% DMSO, 100% iron-clioquinol control | Potency, µM (top dose mostly 46.1 µM), actives largely listed as activators | 0.063% of 410,000 active; further: nearly all actives have a fitted effect of over 55% in size
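Growth rescue measured by 600 nm absorbance after 48 h yeast culture at 30 C with compound. Values normalized between DMSO and an equimolar ferric chloride plus clioquinol control.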
FUS yeast rescue = qHTS for Suppressors of FUS Proteinopathy: Primary screen using FUS-linked yeast assay | AID 1347120, 2019 | 0.24% of 390,000 active | Potency, µM (series often up to 76.6 µM), actives largely listed as activators | S. cerevisiae FUS-expressing, growth rescue, OD600, 24 h;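 further: plate controls were DMSO vehicle for no effect and reference control for full effect; nearly all actives have a fitted effect of over 55% in size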
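Compound concentration series was pinned onto galactose-induced FUS-expressing yeast seeded at OD 0.005. Plates sat 24hr at 30C; absorbance at 600 nm gave growth. DMSO served as background control.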
ERG-DNA inh = qHTS for Small Molecule Inhibitors of the ERG Ets/DNA interaction; Transcriptional regulator ERG (Homo sapiens), P11308; fluorescence polarization, His-ERG Ets domain / labelled DNA; Potency, µM (titrated, usually from 76.9 µM), inactives show at the highest dose FP activity, negative = inhibition, hits mostly inhibitors; 0.028% of 370,000 active; active means well fitted inhibition curve with a large enough effect in the polarisation, with a control signal flat; inconclusive means small, poorly fitted or top-dose-only effect, or effect the other way, or a change in a side signal; inactive means no such curve, though single readings can be large or run the other way; the % refers to the polarisation;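 further: polarization taken with two DNA probes labelled with fluorescein and Texas red; % of control where 0% means no effect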
Target sequence (P11308 whole entry, looked up, the tested form may be a part): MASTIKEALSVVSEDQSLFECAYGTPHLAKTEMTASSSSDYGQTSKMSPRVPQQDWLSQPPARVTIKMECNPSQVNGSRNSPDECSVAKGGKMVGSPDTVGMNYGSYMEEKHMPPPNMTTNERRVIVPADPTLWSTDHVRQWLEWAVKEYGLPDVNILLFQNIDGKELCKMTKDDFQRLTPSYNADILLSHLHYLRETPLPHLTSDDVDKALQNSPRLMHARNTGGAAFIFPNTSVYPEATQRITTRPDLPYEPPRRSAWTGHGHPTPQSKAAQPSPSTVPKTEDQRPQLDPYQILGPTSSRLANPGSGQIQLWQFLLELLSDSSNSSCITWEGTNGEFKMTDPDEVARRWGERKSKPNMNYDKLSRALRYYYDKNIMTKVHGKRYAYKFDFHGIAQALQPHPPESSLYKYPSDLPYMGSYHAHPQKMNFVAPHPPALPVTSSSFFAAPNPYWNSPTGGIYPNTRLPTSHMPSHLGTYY
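His-tagged ERG Ets domain (1 uM in the protein solution; 300mM KCl, 50mM Tris-HCl, 1mM EDTA, 1mM DTT, pH 7.5) received compound, then a probe mix of 5 nM fluorescein-DNA and 100nM Texas-615-DNA. Fluorescence polarization was read for both dyes.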
aSyn rescue = qHTS of alpha-syn Inhibitors. Yeast expressing alpha-synuclein, growth rescue, BacTiter-Glo, 24 h. Potency, µM (highest dose often 46.1 µM), inactives show at the top dose growth rescue (activation), usual class: activators. 0.14% of 370,000 active. AID 652106, 2013; further: % of control where 0% means no effect; nearly all actives have a fitted effect of over 65% in size
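Readout is rescue of growth in alpha-synuclein-expressing yeast, so inhibitors of toxicity appear as activators. Growth after 24 hr at 30 deg C in galactose medium is quantified by luminescence.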
TDP-43 yeast inh = qHTS of TDP-43 Inhibitors | TDP-43 expressing yeast growth rescue, BacTiter-Glo, 24 h | Potency, µM (doses to about 46.1 µM), without a hit: at the highest dose growth rescue (activation), most hits filed as activators | 1.8% of 410,000 active | AID 652104, 2013; further: % of control where 0% means no effect; nearly all actives have a fitted effect of over 50% in size
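Readout is BacTiter-Glo luminescence of cell growth, so inhibitors register as activators. TDP-43-expressing yeast at OD600=0.02 in galactose medium, after raffinose pregrowth to mid-log, were incubated with compound for 24 hr at 30 deg C.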
Mito fusion yeast = qHTS Assay for Small Molecule Inhibitors of Mitochondrial Division or Activators of Mitochondrial Fusion | 0.23% of 320,000 active | AID 485298, 2010 | Potency, µM (titrated, usually from 46.1 µM), without a hit: top-dose growth rescue (activation), hits mostly activators | S. cerevisiae fusion-defective mutant growth rescue, CellTiterGlo 48 h; further: % of control where 0% means no effect; nearly all actives have a fitted effect of over 45% in size
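S. cerevisiae fusion-defective temperature-sensitive mutants (e.g. fzo1-1, mgm1-5) grown 48 h at 37C in YPEG (ethanol/glycerol non-fermentable) medium with 23 nl compound per well; growth rescue read as CellTiterGlo luminescence.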
Starred values were filed as active, the others as inactive; i = inactive; u = inconclusive; x = not tested or not shown; [ ] = another dose, or the depositor's remark. Unless noted, the call rests on the fitted dose curve; in most records, active means well fitted curve in the direction sought with a large enough effect; inconclusive means small, poorly fitted or top-dose-only effect, or another doubt; inactive means no such curve, though single readings can be large; an effect the other way counts as inactive or inconclusive. Potency means the concentration at half of the fitted maximal effect.

SMILES	Abeta rescue	FUS yeast rescue	ERG-DNA inh	aSyn rescue	TDP-43 yeast inh	Mito fusion yeast
CCCC/C(O)=C1\C(=O)CC(C)(C)CC1=Nc1ccccc1OC	i	i	-1%	5%	5%	13%
COc1cc(C(C[N+](=O)[O-])c2c(C)[nH]c3ccccc23)ccc1O (configuration not stated)	i	i	31%	0%	13%	11%
Cc1cccc(S(=O)(=O)N(C)C[C@H]2OCc3cnnn3CCCC(=O)N([C@H](C)CO)C[C@@H]2C)c1	i	i	x	-13%	13%	x
Cc1cccc(Nc2nc(N)c([N+](=O)[O-])c(N3CCC(C)CC3)n2)c1	i	i	-1%	5%	25µM*	-8%
OCCOC1CCCc2oc(-c3ccccc3)c(C#CC3(O)CCCCC3)c21 (configuration not stated)	i	i	x	13%	u	x
CC(C)CN(CC(C)C)c1nc(-c2ccc(Cl)cc2)nc2ccccc12	i	i	3%	-2%	35µM*	x
Fc1ccccc1NC(=S)NCCc1cccc(Cl)c1	22µM*	i	-2%	-1%	u	-2%
Cc1cccc(N(Cc2ccccc2)C(=O)CCl)c1	i	i	0%	0%	u	-19%
CCCCCOc1ccc(OC(=O)c2ccncc2)cc1	i	i	-4%	-6%	35µM*	-3%
Cc1cc(-c2ccc(C)c(S(=O)(=O)N(C)c3ccc(C)c(C)c3)c2)on1	i	i	0%	x	4%	x
CN(C)c1nc(-c2ccccc2)ncc1S(=O)(=O)c1ccccc1	i	i	5%	10%	16µM*	2%
O=C(CSC1=NNC(c2ccccn2)S1)Nc1ccc(C(F)(F)F)cc1 (configuration not stated)	u	i	0%	7.9µM*	15%	1%
O=C(CCCOc1ccc(Cl)cc1Cl)N/N=C/c1ccccc1O	u	x	x	22µM*	u	6%
CCOc1ccc(Nc2c(S(=O)(=O)c3ccccc3)cnc3ccc(F)cc23)cc1	i	u	4%	x	6%	x
O=C(C1COc2ccccc2O1)N1CCN(S(=O)(=O)c2cc(F)ccc2F)CC1 (configuration not stated)	i	i	7%	-2%[1.84 µM]	28µM*	1%
CCCCOc1ccc(C(=O)NCCS(=O)(=O)N2CCN(c3ccccc3OC)CC2)cc1	u	u	5%	x	13µM*	x
O=C1C=C(c2ccc3c(c2)OCO3)C[C@@H](c2ccc3c(c2)OCO3)C1	i	i	-10%	2%	8%	-5%
CCCCn1c(=O)c2oc3ccccc3c2n(Cc2ccc(OC)cc2)c1=O	i	i	-4%	x	0%	x
CC(=O)N1CC2(CC(c3ccccc3C(F)(F)F)=NO2)CN1c1ccc(Cl)cc1 (configuration not stated)	i	u	x	13µM*	21%	x
CCN(CC)C(=O)CC[C@H]1CC[C@]2(CCCN(S(=O)(=O)C3CCCCC3)C2)O1	x	i	x	x	x	x
COC(=O)[C@]12C[C@H](CC(=O)NCCCN3CCCC3=O)C(=O)N(CCc3ccc(OC)c(OC)c3)C1=C[C@H](C(C)C)O[C@@H]2C1CC1	x	i	x	x	x	x
COc1ccc(C2CC(c3ccc(Cl)cc3)=NN2C(C)=O)cc1 (configuration not stated)	i	i	7%	u	13µM*	0%
O=C(/C=C/c1ccccc1)NC(=S)NNC(=O)c1cccnc1	u	i	-2%	7%	16µM*	-3%
COC(=O)C1=C(C)N(Cc2ccccc2)C(=S)N[C@H]1c1cccc(F)c1	i	u	8%	u	11µM*	13%
O=C(NNC(=O)C(Cl)Cl)c1cnn(-c2ccccc2)c1C(F)(F)F	i	i	6%	16µM*	-2%	-1%
SMILES	Abeta rescue	FUS yeast rescue	ERG-DNA inh	aSyn rescue	TDP-43 yeast inh	Mito fusion yeast
CC(=O)c1cccc(NC(=O)c2ccc(-n3c(C)nnc3C)cc2)c1	i	i	-2%	x	10%	x
CCOC(=O)COc1ccc([N+](=O)[O-])cc1-c1ccnc2cc(-c3ccc(Cl)cc3)nn12	i	i	4%	x	17%	x
O=C(CSc1nccn1-c1cccc(Cl)c1)Nc1ccc2c(c1)OCO2	i	i	2%	x	18µM*	x
CCCc1cnc2c(c1SCc1cccc(C)c1)c(=O)n(C)c(=O)n2C	i	i	3%	x	9%	x
O=C(NCc1ccc(Cl)cc1)c1ccc2oc(=O)n(Cc3ccccc3)c2c1	i	i	0%	x	2%	x
CC1(C)C=C2C(N(CC3CC3)C(=N)N2C(=O)OCc2ccccc2)n2c(=O)n(-c3ccccc3)c(=O)n21 (configuration not stated)	x	i	x	x	x	x
CCCCN(C)C(=O)c1sc(=O)n(Cc2ccc(Cl)c(Cl)c2)c1C	i	i	x	u	25µM*	x
CCC(C(=O)Nc1ccc(C)c(C)c1)n1c(=O)c(C(F)(F)F)nc2ccccc21 (configuration not stated)	i	i	2%	x	13%	x
Cc1ccc2c(Cl)cc(Cl)c(OCC(=O)O)c2n1	i	i	-3%	-8%	14µM*	4%
COc1ccc2c(c1)C1=NN(/C(C)=C\C(C)=O)C(c3ccccc3)C1CC2 (configuration not stated)	i	u	-5%	-3%	18%	13%
CCOc1ccc(NC(=O)Cn2cnc3nc4c(cc3c2=O)CCCC4)cc1	i	i	-2%	x	0%	x
COc1cccc(N2CC(NC(=O)c3ccc(S(=O)(=O)N4CCCCC4)cc3)CC2=O)c1 (configuration not stated)	i	i	2%	x	6%	x
CCCCCCCCN1C(=O)[C@H](CC(=O)NCCCOC)C[C@@]2(C(=O)OCC)CCCC=C12	i	13µM*	x	9%	0%	x
O=C(NCc1ccc(C(=O)NCC2CCCO2)cc1)c1cccc(Br)c1 (configuration not stated)	x	i	x	x	x	x
CCCS(=O)(=O)c1c(S(=O)(=O)CCC)c2cc(C(C)(C)C)ccn2c1C(=O)c1ccccc1	i	18µM*	0%	x	-8%	x
CCCC(c1nnnn1C1CCCC1)N1CCN(c2ccccc2F)CC1 (configuration not stated)	i	i	-8%	-13%	-31%	8.9µM*
CCOc1cccc(NC(=O)C2CC(=O)N(C)C(=Nc3ccc(F)cc3)S2)c1 (configuration not stated)	16µM*	i	-8%	x	25µM*	-1%
CC1CCCN(c2ccc(C(=O)Nc3ccc4c(c3)OCO4)cc2[N+](=O)[O-])C1 (configuration not stated)	i	u	6%	11%	u	18µM*
CCN(CC)C(=O)c1cc(-c2ccc(Cl)cc2)on1	i	i	-12%	x	u	x
Cc1ccc(CNC(=O)c2sc3ncnc(N(C)C4CCCCC4)c3c2C)cc1	i	i	5%	x	u	x

From PubChem BioAssay
